# Measured values: the supplement of paper PMC12645437, “Orthogonal IMiD-Degron Pairs Induce Selective Protein Degradation in Cells” (ACS Chemical Biology, 2025)
# Whole data set: some 8,300 sequences, median “log2 fold change of degron read counts, EGFP-low vs EGFP+ sorted cells (limma voom), compound-induced degradation” near -1.1, cut for the highest 2% near 3.2. The sample as a whole holds a higher share of the highest values than the screen did.
# T1: CRBN, Q96SW2
# T1 chain: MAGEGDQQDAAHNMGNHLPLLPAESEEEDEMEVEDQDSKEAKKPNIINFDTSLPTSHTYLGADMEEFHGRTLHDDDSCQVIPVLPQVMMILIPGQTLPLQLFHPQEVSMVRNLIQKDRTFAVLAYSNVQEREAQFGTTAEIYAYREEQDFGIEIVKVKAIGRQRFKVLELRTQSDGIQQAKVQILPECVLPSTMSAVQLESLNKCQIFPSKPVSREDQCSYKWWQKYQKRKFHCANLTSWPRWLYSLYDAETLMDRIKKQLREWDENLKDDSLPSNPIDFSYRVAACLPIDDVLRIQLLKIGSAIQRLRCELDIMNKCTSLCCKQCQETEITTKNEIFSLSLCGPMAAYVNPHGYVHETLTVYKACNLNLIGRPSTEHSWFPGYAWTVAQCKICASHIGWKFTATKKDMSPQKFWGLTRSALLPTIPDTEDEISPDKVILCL
# B1: 46F_47E_49P_50I_52G_53R_54R_55F_67L_, Q9UKT9 (peptide)
# chain: FECPICGRRFTQKGNLLRHIKL
# B2: 46F_47R_49P_50Q_52G_53A_54D_55F_67L_, Q9UKT9 (peptide)
# chain: FRCPQCGADFTQKGNLLRHIKL
# B3: 46L_47C_49N_50Q_52G_53F_54C_55C_67L_, Q9UKT9 (peptide)
# chain: LCCNQCGFCCTQKGNLLRHIKL
# B4: 46F_47D_49D_50I_52G_53A_54F_55F_67L_, Q9UKT9 (peptide)
# chain: FDCDICGAFFTQKGNLLRHIKL
# B5: 46L_47M_49E_50I_52G_53F_54K_55C_67L_, Q9UKT9 (peptide)
# chain: LMCEICGFKCTQKGNLLRHIKL
# B6: 46F_47H_49N_50Q_52G_53H_54M_55F_67L_, Q9UKT9 (peptide)
# chain: FHCNQCGHMFTQKGNLLRHIKL
# B7: 46F_47C_49D_50I_52G_53A_54T_55F_67L_, Q9UKT9 (peptide)
# chain: FCCDICGATFTQKGNLLRHIKL
# B8: 46F_47E_49P_50I_52G_53A_54T_55F_67L_, Q9UKT9 (peptide)
# chain: FECPICGATFTQKGNLLRHIKL
# B9: 46F_47G_49N_50I_52G_53A_54T_55F_67L_, Q9UKT9 (peptide)
# chain: FGCNICGATFTQKGNLLRHIKL
# B10: 46F_47L_49D_50I_52G_53A_54T_55F_67L_, Q9UKT9 (peptide)
# chain: FLCDICGATFTQKGNLLRHIKL
# B11: 46F_47Y_49N_50I_52G_53A_54T_55F_67L_, Q9UKT9 (peptide)
# chain: FYCNICGATFTQKGNLLRHIKL
# B12: 46F_47L_49P_50I_52G_53A_54T_55F_67L_, Q9UKT9 (peptide)
# chain: FLCPICGATFTQKGNLLRHIKL
# B13: 46F_47Q_49N_50I_52G_53A_54T_55F_67L_, Q9UKT9 (peptide)
# chain: FQCNICGATFTQKGNLLRHIKL
# B14: 46F_47Q_49D_50I_52G_53A_54T_55F_67L_, Q9UKT9 (peptide)
# chain: FQCDICGATFTQKGNLLRHIKL
# B15: 46F_47D_49P_50I_52G_53A_54T_55F_67L_, Q9UKT9 (peptide)
# chain: FDCPICGATFTQKGNLLRHIKL
# B16: 46F_47Y_49P_50I_52G_53A_54T_55F_67L_, Q9UKT9 (peptide)
# chain: FYCPICGATFTQKGNLLRHIKL
# B17: 46F_47W_49P_50I_52G_53A_54T_55F_67L_, Q9UKT9 (peptide)
# chain: FWCPICGATFTQKGNLLRHIKL
# B18: 46F_47T_49P_50I_52G_53A_54T_55F_67L_, Q9UKT9 (peptide)
# chain: FTCPICGATFTQKGNLLRHIKL
# Molecular target: T1, CRBN, Q96SW2
# Experiment: log2 fold change of degron read counts, EGFP-low vs EGFP+ sorted cells (limma voom), compound-induced degradation; higher = more compound-induced degradation of the degron-EGFP fusion; degrons are variants of IKZF1/3 zinc finger 2; compound dose not given here
# Conditions: Jurkat, 18 h
# [1] = compound: compound 19 (5-tert-butyl-thalidomide)
# [2] = compound: compound 22 (5-morpholino-thalidomide)
# [3] = compound: compound 33 (diphenyl IMiD analogue)
# 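Also: pooled lentiviral library of zinc finger degron-EGFP fusions in mCherry-positive Jurkat cells, FACS-sorted after compound exposure, with degron abundance counted by next-generation sequencing.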
Sequence,log2 fold change of degron read counts [1],log2 fold change of degron read counts [2],log2 fold change of degron read counts [3],log2 fold change of degron read counts (compound: thalidomide)
B1,-0.662,-1.27,0.491,2.58
B2,-3.08,-3.48,-0.625,-1.35
B3,-1.92,-2.67,-1.9,-2
B4,-1.35,-2.45,-1.91,-1.7
B5,0.00993,-0.209,0.918,1.45
B6,-2.28,-2.39,-2.58,-2.2
B7,0.685,1.05,1.24,0.177
B8,0.0819,-0.536,1.91,2.9
B9,0.0778,1.89,1.52,0.109
B10,-1.67,-1.74,-0.434,-0.565
B11,0.426,2.67,0.933,-0.961
B12,-1.02,-0.515,1.48,1.68
B13,-0.501,1.47,1.42,3.87
B14,-0.685,1.86,0.81,3.25
B15,1.59,0.119,1.11,1.68
B16,3.2,3.57,2.42,1.16
B17,2.22,3.57,1.64,0.523
B18,0.225,2.5,2.28,2.88
